# Results as given in ChEMBL document CHEMBL3988442, “University of Dundee, Small-Polar-MMV Screening Library” (2021).
# For some assays here: Potency and affinity values are given separately.
# Assays:
# Design in all cases: scale not given: direction of the effect not stated beside the values
# [1] = molecular target: Protein translocase subunit SecA (Escherichia coli (strain K12)) (UniProt P10408); assay: Assay to Identify E. coli SecA ATPase Inhibitors; type: functional; details: 30 µM
# [2] = molecular target: T1, Ubiquitin-activating enzyme e1, putative (Leishmania donovani (strain BPK282A1)) (UniProt E9BSI1); assay: Leishmania donovani Ubiquitin Activating Enzyme (LdE1); type: functional; details: 30 µM
# T1 sequence (whole entry): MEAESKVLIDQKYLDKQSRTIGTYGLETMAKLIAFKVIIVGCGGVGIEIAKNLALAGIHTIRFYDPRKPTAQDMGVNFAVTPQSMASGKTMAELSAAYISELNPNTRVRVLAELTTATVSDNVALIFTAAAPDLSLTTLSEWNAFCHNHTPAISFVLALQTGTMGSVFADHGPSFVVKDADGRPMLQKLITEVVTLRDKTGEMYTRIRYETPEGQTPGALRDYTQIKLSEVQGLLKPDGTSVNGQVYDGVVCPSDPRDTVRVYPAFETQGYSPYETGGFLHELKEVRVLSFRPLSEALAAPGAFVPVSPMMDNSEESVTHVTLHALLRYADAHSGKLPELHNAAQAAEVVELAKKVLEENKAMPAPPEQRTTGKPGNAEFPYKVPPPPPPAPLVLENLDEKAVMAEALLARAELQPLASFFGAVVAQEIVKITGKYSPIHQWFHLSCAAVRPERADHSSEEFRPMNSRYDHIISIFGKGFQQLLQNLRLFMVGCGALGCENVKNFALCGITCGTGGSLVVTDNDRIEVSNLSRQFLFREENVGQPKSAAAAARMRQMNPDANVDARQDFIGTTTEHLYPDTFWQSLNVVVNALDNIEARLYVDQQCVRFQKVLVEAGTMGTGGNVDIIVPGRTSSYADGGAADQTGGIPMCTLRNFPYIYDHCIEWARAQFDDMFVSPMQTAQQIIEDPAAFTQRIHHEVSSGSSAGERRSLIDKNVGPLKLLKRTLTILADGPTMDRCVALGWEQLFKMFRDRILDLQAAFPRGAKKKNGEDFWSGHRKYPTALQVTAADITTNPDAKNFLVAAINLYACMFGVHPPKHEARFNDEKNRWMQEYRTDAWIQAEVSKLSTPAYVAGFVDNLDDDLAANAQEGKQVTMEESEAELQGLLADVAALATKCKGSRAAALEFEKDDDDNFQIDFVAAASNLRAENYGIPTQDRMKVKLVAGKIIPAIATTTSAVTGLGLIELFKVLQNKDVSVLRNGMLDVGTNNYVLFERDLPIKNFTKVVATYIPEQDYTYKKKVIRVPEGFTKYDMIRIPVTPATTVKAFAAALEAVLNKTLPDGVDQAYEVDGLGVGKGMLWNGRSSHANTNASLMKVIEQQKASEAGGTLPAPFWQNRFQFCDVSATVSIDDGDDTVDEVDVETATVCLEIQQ
# [3] = molecular target: AMP-activated protein kinase, AMPK (Homo sapiens) (UniProt P54646+O43741+P54619+Q9UGJ0+Q9Y478+Q13131+Q9UGI9); assay: AMP-dependent Kinase enzyme assay. An in vitro enzyme assay that detects ADP turnover that is directly proportional to AMPK activity. This uses naive AMPK that is activated during the assay with MK-8722; type: functional; details: 30 µM
# [4] = molecular target: Sialic acid-binding Ig-like lectin 9 (Homo sapiens) (UniProt Q9Y336); assay: Hs-Siglec9 ALPHAscreen SOP 20170721; details: 10 µM
# Sialic acid-binding Ig-like lectin 9 (Homo sapiens), sequence (Q9Y336 whole entry): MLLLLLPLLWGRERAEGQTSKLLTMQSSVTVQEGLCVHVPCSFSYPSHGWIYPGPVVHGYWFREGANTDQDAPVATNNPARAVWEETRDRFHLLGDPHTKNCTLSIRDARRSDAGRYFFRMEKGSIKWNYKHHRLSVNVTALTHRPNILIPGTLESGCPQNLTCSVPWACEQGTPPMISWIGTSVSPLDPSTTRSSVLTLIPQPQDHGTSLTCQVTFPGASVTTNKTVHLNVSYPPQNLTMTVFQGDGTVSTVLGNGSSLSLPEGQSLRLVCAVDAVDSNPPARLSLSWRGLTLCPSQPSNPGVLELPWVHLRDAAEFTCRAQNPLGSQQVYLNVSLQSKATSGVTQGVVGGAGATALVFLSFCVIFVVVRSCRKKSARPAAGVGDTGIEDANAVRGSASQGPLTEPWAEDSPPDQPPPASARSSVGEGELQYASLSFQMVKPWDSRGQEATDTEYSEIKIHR
# Trypanosoma cruzi = assay: Trypanosoma cruzi phosphomannomutase and mannose-1-phosphate guanylyltransferase assay; type: functional; details: 10 µM
# [5] = molecular target: T2, Arginase-2, mitochondrial (Homo sapiens) (UniProt P78540); assay: in vitro enzyme assay to detect the production of urea directly proportional to the activity of Arginase II; type: functional; details: 33.3 µM; also: in the data most compounds retested in dose-response had high values
# T2 sequence (whole entry): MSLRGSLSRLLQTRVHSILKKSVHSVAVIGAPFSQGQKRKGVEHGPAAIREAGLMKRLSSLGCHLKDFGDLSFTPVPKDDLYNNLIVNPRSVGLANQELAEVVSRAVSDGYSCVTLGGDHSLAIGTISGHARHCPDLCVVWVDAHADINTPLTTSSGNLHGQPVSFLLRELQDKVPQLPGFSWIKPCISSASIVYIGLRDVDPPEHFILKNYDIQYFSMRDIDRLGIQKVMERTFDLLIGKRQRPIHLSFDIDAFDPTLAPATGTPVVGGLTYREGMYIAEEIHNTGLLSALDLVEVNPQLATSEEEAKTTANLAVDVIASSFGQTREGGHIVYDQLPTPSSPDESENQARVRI
# [6] = molecular target: T3, Proteasome subunit beta (Trypanosoma cruzi) (UniProt O96673); assay: Trypanosoma cruzi proteasome chymotrypsin-like activity (TcProtChymo) assay.; also: in the data most compounds retested in dose-response had high values; type: functional; details: 9.37 µM
# T3 sequence (whole entry): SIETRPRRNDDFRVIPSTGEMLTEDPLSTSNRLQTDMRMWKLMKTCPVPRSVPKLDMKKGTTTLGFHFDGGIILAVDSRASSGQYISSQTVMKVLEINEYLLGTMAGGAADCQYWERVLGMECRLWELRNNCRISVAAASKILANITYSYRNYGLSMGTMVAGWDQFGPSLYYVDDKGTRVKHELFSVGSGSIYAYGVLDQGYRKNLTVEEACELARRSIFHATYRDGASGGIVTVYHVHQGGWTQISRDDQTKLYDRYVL
# Homo sapiens = species: Homo sapiens; assay: To identify inhibition of the IFN signalling (Jak-Stat) pathway via expression of an eGFP reporter gene under the control of an IFN-stimulated response element (ISRE) containing MxA promoter.; type: functional; details: 30 µM
# [7] = molecular target: T4, Tyrosyl-tRNA synthetase, putative (Trypanosoma cruzi (strain CL Brener)) (UniProt Q4DSP6); assay: Trypanosoma cruzi tyrosyl tRNA synthetase (TcYRS) _High Tyrosine SOP; type: functional; details: 30 µM; also: in the data most compounds retested in dose-response had high values
# T4 sequence (whole entry): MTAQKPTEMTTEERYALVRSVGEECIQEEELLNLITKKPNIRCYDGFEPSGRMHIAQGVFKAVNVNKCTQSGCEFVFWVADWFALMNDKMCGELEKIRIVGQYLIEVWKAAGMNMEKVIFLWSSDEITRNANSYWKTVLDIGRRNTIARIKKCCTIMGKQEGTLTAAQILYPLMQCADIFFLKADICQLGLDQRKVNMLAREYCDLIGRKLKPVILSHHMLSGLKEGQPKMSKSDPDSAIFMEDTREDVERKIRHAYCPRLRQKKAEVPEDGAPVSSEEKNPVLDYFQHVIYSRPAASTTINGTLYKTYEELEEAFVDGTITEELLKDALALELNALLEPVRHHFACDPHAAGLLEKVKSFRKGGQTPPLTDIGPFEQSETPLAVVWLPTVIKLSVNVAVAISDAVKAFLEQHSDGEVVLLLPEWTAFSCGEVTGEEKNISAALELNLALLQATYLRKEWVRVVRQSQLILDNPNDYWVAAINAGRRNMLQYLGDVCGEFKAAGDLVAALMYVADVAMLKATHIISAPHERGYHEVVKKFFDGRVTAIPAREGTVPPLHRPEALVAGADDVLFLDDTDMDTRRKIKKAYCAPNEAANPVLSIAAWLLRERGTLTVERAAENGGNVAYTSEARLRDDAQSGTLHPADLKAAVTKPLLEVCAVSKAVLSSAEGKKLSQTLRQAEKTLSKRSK
# [8] = molecular target: T4, Tyrosyl-tRNA synthetase, putative (Trypanosoma cruzi (strain CL Brener)); assay: Trypanosoma cruzi tyrosyl tRNA synthetase (TcYRS) SOP; type: functional; details: 30 µM
# [9] = molecular target: Chromo domain-containing protein 1 (Saccharomyces cerevisiae (strain ATCC 204508 / S288c) (Baker's yeast)) (UniProt P32657); assay: ScCHD-1 Enzyme Inhibition Assay; type: functional; details: 30 µM; also: in the data most compounds retested in dose-response had high values
# Chromo domain-containing protein 1 (Saccharomyces cerevisiae (strain ATCC 204508 / S288c) (Baker's yeast)), sequence (P32657 whole entry, the tested form may be a part): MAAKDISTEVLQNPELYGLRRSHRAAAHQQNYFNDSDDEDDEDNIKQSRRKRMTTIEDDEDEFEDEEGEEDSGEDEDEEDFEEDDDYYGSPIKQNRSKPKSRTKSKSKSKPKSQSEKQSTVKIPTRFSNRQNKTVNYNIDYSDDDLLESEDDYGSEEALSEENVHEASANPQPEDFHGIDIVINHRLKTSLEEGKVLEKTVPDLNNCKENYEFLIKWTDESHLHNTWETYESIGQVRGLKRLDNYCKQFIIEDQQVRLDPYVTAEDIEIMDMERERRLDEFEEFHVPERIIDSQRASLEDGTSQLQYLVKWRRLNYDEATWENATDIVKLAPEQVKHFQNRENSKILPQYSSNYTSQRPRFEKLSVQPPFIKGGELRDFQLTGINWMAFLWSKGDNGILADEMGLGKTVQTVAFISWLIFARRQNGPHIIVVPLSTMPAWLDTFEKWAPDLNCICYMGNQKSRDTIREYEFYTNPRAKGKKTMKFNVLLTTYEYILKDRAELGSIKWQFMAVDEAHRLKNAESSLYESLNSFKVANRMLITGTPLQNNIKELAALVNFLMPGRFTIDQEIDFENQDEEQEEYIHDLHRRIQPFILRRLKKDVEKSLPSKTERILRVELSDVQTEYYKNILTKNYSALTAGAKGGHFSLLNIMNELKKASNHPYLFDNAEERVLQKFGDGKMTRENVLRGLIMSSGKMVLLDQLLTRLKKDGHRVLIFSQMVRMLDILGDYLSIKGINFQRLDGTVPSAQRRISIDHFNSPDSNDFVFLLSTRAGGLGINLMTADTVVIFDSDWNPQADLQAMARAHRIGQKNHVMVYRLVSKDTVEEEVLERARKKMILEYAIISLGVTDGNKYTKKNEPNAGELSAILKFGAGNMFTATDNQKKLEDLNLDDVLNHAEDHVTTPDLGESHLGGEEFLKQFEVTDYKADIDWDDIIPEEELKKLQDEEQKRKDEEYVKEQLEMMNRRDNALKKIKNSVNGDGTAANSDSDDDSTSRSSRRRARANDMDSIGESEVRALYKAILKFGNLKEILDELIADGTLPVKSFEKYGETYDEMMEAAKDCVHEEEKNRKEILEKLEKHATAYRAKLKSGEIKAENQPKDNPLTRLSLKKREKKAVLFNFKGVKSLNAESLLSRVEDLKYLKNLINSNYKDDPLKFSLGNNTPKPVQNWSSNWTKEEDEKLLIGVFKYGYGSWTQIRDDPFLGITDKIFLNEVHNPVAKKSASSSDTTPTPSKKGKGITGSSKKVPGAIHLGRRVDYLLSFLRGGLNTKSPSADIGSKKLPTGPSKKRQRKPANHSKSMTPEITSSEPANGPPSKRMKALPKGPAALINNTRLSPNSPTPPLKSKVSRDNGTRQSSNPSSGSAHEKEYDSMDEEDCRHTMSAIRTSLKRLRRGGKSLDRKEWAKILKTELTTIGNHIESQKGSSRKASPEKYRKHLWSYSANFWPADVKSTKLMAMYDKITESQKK
# Protein translocase subunit SecA (Escherichia coli (strain K12)), sequence (P10408 whole entry): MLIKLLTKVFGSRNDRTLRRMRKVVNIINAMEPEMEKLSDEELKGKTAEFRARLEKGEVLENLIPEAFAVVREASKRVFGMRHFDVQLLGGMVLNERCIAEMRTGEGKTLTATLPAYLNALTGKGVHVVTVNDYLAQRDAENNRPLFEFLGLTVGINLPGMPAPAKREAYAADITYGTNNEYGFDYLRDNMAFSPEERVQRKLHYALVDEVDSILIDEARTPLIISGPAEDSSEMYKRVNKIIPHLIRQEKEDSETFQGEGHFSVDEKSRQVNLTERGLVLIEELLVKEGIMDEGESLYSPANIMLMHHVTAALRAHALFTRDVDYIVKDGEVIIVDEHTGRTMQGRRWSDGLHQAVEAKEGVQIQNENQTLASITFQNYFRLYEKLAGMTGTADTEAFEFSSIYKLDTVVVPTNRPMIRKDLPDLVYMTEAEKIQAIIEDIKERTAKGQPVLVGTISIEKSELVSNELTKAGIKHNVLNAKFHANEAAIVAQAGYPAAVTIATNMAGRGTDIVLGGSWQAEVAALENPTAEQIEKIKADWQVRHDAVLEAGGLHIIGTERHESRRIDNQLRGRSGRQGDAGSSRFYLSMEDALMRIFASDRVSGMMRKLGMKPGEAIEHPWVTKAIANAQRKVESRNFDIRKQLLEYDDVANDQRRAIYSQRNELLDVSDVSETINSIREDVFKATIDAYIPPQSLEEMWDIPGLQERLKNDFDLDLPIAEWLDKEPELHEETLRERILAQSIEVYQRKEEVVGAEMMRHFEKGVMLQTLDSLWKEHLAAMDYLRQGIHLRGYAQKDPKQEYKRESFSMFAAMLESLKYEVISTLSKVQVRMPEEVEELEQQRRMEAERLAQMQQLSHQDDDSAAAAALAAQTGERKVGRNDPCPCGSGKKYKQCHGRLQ
SMILES,Percent Effect [1] [%],Percent Effect [2] [%],Percent Effect [3] [%],Percent Effect [4] [%],Percent Effect (Trypanosoma cruzi) [%],Percent Effect [5] [%],Percent Effect [6] [%],Percent Effect (Homo sapiens) [%],Percent Effect [7] [%],Percent Effect [8] [%],Percent Effect [9] [%]
Cc1cccc(C(=O)NC2CCN(c3cnn(C)c3)C2=O)n1 (stereo unspecified),-4.94,16.2,-3.39,24.3,7.33,23.6,9.36,-7.64,3.23,13.6,-10.2
CC(C(=O)NCc1ccnc(N2CCN(C)CC2)c1)n1cccn1 (stereo unspecified),-0.897,0,-0.213,6.59,7.14,3.06,-4.18,1.68,0.49,7.32,-5.23
CCCc1noc(CN(C)C(=O)C2COc3ccccc3C2)n1 (stereo unspecified),-2.56,7.79,-0.0483,4.75,-3.25,-30.3,14.1,-15.6,5.38,16.1,-3.26
Cc1nn(C)c(N(C)C)c1CNCc1cccc(CN(C)C(C)C)c1,-3.75,13.5,-10.9,25.4,3.03,10.7,9.87,-7.67,5.38,21,-8.38
COCCCC1(CO)CCCN(CCS(C)(=O)=O)C1 (stereo unspecified),-1.54,0,3.61,-1.71,0,1.36,2.13,-0.331,2.15,5,2.4
COc1cc(C)nc(N2CCN(C(=O)c3ccccc3C)CC2)n1,-6.89,2.7,-5.76,17.5,8.4,-13.2,1.8,9.59,5.42,18.5,-18.4
CCCc1cc(C(=O)N(C)Cc2cccc3ncccc23)n(C)n1,-4.03,15.6,2.46,20.3,3.25,-19.3,14.6,36.1,7.53,18.5,-8.05
Fc1cccc(N2CCCC3(C2)CN(c2ncccn2)CCO3)c1 (stereo unspecified),-0.397,13,2.68,-5.04,-2.66,3.23,9.4,23.1,7.41,14.1,-4.87
Cc1cnn(CC(C)NCc2nc(-c3cccnc3)no2)c1 (stereo unspecified),-6.08,-1.39,-14,7.77,-4.76,-1.32,13,-8.09,7.37,5.13,-1.42
CC(C)(C)C(=O)NCCC(=O)NS(=O)(=O)c1ccc2c(c1)OCCO2,-4.61,5.48,0.75,8.35,7.64,-0.909,7.1,-22.6,5.38,10,-1.32
CCN(CC)C(=O)Cn1ccc2cc(NC(=O)C3CC3)ccc21,-5.06,15.8,-9.59,7.96,6.39,-3.06,14.9,4.68,5.39,21.9,-12.7
COCCOc1ccc(NC(=O)C2CCC2)cn1,-2.7,17.7,1.58,-6,0.85,5.7,15.6,-2.54,9.36,16.5,-6.65
Cc1nn(C)c(N(C)C)c1CNCC(O)c1ccccc1 (stereo unspecified),-0.702,2.74,-3.51,-6.11,-4.31,3.64,16.1,-8.18,3.23,10,-3.32
O=C(C1CC1)N1CCC(c2nc(O)c3c(n2)CCN(C2CCCC2)C3)C1 (stereo unspecified),-5.51,13.3,6.57,-6.26,-4.33,1.17,5.55,11.8,1.06,6.41,-7.54
O=C(c1cc(COc2ccc3c(c2)OCO3)[nH]n1)N1CC=CC1CO (stereo unspecified),-3.88,-2.74,9.97,22.3,-5.36,0.399,15.3,9.04,3.12,-8.64,0.567
Cc1cc(-c2cnc(NCc3cccnc3)nc2C(C)(C)C)on1,-1.82,0,24.3,4.38,-3.74,-0.699,8.37,43.3,6.38,6.41,-0.51
